The target in assay [1] is T1, Aurora kinase A (Homo sapiens) (UniProt O14965).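 Further: values are mean percent inhibition.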
T1 sequence (whole entry): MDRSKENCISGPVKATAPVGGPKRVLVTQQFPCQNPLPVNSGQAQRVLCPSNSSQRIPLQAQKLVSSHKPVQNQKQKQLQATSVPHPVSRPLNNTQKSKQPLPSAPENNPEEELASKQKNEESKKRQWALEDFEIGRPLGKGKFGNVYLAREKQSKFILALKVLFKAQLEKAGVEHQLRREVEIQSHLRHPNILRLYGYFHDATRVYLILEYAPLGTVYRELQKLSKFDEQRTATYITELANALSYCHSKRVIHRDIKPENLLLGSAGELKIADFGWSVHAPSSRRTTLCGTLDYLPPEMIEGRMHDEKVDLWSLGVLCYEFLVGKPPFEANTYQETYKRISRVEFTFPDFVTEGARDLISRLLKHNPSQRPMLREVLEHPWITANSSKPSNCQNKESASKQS
The settings on record: at 1 µM.

In assay [2] the target is Aurora kinase B (Homo sapiens) (UniProt Q96GD4). The settings on record: at 0.1 µM.
Sequence of Aurora kinase B (Homo sapiens) (Q96GD4 whole entry): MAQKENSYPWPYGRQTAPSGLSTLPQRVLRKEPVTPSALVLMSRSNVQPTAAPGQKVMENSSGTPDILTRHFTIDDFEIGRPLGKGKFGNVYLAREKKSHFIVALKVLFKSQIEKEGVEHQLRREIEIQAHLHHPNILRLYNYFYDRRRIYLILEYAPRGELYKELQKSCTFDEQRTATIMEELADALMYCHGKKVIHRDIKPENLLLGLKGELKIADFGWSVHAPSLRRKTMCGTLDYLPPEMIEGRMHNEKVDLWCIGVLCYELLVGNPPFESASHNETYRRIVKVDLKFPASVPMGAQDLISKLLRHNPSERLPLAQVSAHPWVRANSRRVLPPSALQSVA
Assay [3] has the same target. The settings on record: at 1 µM.
For assay [4], the target named is T2, Aurora kinase C (Homo sapiens) (UniProt Q9UQB9).
T2 sequence (whole entry): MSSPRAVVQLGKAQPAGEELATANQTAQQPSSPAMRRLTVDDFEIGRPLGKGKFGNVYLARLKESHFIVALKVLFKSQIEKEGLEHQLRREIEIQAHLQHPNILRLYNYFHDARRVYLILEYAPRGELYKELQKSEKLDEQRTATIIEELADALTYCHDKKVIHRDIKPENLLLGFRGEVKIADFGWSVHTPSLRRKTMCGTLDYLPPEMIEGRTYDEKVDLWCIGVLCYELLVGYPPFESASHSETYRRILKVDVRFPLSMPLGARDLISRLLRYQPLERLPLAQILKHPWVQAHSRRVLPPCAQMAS
The settings on record: at 0.1 µM.

The target in assay [5] is T2, Aurora kinase C (Homo sapiens). The settings on record: at 1 µM.
Assay [6] concerns the target Serine/threonine-protein kinase 10 (Homo sapiens) (UniProt O94804). The settings on record: at 0.1 µM.
Assay [7] shares this target. The settings on record: at 1 µM.
Assay [8] concerns the target T3, Mitogen-activated protein kinase kinase kinase kinase 2 (Homo sapiens) (UniProt Q12851).
T3 sequence (whole entry): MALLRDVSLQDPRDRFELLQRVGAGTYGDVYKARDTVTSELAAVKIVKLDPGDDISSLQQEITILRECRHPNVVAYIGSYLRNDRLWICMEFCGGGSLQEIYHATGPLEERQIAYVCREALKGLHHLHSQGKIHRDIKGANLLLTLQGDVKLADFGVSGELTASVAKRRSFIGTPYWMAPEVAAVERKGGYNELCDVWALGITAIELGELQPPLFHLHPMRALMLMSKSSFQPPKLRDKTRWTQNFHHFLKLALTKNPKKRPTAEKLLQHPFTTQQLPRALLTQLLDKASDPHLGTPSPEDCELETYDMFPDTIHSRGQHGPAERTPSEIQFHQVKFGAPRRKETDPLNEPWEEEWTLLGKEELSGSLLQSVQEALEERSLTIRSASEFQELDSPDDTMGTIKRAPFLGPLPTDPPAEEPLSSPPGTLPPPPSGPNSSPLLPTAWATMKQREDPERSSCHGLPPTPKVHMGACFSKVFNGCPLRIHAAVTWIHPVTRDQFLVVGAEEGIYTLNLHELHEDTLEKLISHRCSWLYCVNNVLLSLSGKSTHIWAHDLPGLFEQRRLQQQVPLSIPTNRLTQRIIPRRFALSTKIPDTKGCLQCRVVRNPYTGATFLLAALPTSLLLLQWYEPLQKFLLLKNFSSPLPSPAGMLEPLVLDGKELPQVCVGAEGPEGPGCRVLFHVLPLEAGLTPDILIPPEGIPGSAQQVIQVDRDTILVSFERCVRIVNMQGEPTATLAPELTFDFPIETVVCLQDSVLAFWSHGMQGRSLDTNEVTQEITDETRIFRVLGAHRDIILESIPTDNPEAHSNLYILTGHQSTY
The settings on record: at 0.1 µM.

The target in assay [9] is T3, Mitogen-activated protein kinase kinase kinase kinase 2 (Homo sapiens). The settings on record: at 1 µM.
Assay [10] has as its target Mitogen-activated protein kinase kinase kinase kinase 4 (Homo sapiens) (UniProt O95819). The settings on record: at 0.1 µM.
Assay [11] shares this target. The settings on record: at 1 µM.
Assay [12] concerns the target Dual specificity mitogen-activated protein kinase kinase 1 (Homo sapiens) (UniProt Q02750). The settings on record: at 0.1 µM.
For assay [13] the target is unchanged. The settings on record: at 1 µM.
Assay [14] has as its target Misshapen-like kinase 1 (Homo sapiens) (UniProt Q8N4C8). The settings on record: at 0.1 µM.
For assay [15] the target is unchanged. The settings on record: at 1 µM.
The target of assay [16] is T4, Serine/threonine-protein kinase 4 (Homo sapiens) (UniProt Q13043).
T4 sequence (whole entry): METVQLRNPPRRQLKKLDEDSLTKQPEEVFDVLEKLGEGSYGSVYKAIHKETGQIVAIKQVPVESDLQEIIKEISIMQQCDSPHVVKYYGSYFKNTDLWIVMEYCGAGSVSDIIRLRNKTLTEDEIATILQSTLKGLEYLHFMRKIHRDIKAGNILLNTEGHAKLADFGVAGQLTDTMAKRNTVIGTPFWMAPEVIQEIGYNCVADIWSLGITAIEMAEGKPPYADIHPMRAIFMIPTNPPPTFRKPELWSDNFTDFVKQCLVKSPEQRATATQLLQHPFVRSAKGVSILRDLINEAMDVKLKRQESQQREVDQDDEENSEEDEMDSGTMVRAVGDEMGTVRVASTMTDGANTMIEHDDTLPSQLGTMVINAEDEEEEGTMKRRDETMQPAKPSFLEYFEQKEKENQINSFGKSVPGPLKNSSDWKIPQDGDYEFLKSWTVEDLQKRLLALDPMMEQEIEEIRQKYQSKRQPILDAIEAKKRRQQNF
The settings on record: at 0.1 µM.

Assay [17] addresses T4, Serine/threonine-protein kinase 4 (Homo sapiens). The settings on record: at 1 µM.
The target in assay [18] is T5, Serine/threonine-protein kinase 3 (Homo sapiens) (UniProt Q13188).
T5 sequence (whole entry): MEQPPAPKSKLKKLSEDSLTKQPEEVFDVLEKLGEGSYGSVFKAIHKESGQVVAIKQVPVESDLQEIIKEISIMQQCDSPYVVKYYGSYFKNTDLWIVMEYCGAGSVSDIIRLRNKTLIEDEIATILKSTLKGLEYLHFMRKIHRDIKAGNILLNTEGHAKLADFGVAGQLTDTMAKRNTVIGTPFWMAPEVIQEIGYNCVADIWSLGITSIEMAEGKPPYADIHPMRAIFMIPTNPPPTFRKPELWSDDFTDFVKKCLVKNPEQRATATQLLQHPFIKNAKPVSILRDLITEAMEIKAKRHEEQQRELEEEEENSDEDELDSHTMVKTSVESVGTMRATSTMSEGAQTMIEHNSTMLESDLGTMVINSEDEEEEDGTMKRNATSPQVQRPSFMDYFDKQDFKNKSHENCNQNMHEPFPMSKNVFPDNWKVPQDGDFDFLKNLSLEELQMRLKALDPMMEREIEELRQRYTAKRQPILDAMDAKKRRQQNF
The settings on record: at 0.1 µM.

For assay [19], the target named is T5, Serine/threonine-protein kinase 3 (Homo sapiens). The settings on record: at 1 µM.
Assay [20] addresses Serine/threonine-protein kinase 26 (Homo sapiens) (UniProt Q9P289). The settings on record: at 0.1 µM.

For orientation: inhibition means the relative decrease from the control value, in per cent.

Sequence of Serine/threonine-protein kinase 26 (Homo sapiens) (Q9P289 2-416 limits assumed): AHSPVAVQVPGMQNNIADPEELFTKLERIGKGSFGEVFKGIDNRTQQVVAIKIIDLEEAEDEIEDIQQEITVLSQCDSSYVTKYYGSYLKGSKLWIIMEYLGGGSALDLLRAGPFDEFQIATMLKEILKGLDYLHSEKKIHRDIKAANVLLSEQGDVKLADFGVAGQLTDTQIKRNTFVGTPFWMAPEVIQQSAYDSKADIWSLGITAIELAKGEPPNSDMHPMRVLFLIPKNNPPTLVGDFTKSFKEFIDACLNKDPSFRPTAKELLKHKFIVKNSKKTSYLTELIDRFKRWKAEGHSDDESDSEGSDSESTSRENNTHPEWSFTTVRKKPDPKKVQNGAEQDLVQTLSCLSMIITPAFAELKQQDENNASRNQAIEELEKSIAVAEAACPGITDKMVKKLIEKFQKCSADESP
Sequence of Misshapen-like kinase 1 (Homo sapiens) (Q8N4C8 whole entry, looked up): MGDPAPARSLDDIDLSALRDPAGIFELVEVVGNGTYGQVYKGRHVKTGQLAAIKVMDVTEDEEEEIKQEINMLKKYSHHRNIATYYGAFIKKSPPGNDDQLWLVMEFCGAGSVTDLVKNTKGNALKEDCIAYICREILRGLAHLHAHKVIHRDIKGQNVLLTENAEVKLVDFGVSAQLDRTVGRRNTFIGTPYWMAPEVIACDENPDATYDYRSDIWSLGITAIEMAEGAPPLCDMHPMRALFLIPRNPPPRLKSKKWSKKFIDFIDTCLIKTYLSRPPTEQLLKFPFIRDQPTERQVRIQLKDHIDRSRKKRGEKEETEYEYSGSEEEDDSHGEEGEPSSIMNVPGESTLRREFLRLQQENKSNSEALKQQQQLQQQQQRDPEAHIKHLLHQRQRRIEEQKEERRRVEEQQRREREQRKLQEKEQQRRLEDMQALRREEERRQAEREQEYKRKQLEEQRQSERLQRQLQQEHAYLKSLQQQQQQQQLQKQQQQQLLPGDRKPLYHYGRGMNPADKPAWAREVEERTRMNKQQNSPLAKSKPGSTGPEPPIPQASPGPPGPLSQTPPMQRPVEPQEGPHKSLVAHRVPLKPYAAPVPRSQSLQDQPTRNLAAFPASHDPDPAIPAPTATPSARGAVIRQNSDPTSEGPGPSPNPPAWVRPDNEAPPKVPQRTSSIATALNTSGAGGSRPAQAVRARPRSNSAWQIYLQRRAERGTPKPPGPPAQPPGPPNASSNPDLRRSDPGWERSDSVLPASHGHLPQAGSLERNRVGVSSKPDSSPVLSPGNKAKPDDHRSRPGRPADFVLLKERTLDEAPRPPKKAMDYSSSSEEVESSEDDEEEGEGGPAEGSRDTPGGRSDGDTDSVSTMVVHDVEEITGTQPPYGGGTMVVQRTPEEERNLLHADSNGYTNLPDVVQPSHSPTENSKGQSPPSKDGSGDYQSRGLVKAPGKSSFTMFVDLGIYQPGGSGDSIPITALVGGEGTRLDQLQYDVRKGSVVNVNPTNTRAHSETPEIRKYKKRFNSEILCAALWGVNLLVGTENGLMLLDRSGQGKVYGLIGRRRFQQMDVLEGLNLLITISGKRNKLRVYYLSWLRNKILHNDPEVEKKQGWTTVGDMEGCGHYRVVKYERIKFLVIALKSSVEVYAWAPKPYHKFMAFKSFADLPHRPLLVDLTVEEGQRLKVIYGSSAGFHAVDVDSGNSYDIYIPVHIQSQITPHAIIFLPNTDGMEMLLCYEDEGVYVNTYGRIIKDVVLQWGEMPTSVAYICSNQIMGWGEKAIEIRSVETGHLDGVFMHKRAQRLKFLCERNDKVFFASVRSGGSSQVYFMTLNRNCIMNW
Sequence of Mitogen-activated protein kinase kinase kinase kinase 4 (Homo sapiens) (O95819 2-1239 limits assumed): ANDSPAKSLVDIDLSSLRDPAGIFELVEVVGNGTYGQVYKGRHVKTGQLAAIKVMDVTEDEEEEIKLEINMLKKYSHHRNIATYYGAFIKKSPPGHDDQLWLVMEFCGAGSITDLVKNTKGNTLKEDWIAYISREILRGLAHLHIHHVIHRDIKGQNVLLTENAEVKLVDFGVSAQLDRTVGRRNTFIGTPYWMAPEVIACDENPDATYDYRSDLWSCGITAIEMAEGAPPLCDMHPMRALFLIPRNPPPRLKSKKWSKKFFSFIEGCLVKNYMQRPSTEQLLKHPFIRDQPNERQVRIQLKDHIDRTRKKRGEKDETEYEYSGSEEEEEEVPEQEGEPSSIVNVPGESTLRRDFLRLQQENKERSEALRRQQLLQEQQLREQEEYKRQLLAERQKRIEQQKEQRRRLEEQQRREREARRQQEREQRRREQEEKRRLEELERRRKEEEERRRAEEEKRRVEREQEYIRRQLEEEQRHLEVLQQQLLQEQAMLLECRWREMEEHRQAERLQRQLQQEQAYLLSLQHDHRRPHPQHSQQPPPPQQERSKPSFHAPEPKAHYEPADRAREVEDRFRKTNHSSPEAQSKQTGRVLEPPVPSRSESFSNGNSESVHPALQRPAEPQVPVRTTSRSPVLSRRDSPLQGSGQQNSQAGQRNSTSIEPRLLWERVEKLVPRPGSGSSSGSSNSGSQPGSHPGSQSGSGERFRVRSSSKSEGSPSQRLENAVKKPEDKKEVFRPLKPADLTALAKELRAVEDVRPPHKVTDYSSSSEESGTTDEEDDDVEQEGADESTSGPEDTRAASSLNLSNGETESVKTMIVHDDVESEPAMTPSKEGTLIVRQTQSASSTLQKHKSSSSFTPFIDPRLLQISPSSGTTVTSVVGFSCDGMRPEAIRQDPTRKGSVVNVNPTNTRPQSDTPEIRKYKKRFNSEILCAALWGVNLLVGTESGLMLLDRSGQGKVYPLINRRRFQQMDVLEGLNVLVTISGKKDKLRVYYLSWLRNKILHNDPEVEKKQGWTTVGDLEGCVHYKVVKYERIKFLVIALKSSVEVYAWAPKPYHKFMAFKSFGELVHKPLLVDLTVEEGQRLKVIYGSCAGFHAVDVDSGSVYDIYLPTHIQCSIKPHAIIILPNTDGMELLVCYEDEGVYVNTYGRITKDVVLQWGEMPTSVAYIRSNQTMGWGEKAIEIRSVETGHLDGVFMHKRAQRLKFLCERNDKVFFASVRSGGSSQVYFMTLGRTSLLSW
Sequence of Dual specificity mitogen-activated protein kinase kinase 1 (Homo sapiens) (Q02750 whole entry): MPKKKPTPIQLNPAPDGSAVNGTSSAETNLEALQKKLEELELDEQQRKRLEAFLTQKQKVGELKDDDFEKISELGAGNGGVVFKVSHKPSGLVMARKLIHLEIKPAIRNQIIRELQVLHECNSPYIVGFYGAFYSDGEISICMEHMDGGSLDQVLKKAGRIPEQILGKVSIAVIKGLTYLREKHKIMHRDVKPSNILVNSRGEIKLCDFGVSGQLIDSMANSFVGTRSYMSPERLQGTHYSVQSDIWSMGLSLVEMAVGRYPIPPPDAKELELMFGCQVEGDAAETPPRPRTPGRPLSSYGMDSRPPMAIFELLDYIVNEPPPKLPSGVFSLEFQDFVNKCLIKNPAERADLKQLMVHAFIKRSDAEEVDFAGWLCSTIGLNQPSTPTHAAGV
Sequence of Serine/threonine-protein kinase 10 (Homo sapiens) (O94804 whole entry, looked up): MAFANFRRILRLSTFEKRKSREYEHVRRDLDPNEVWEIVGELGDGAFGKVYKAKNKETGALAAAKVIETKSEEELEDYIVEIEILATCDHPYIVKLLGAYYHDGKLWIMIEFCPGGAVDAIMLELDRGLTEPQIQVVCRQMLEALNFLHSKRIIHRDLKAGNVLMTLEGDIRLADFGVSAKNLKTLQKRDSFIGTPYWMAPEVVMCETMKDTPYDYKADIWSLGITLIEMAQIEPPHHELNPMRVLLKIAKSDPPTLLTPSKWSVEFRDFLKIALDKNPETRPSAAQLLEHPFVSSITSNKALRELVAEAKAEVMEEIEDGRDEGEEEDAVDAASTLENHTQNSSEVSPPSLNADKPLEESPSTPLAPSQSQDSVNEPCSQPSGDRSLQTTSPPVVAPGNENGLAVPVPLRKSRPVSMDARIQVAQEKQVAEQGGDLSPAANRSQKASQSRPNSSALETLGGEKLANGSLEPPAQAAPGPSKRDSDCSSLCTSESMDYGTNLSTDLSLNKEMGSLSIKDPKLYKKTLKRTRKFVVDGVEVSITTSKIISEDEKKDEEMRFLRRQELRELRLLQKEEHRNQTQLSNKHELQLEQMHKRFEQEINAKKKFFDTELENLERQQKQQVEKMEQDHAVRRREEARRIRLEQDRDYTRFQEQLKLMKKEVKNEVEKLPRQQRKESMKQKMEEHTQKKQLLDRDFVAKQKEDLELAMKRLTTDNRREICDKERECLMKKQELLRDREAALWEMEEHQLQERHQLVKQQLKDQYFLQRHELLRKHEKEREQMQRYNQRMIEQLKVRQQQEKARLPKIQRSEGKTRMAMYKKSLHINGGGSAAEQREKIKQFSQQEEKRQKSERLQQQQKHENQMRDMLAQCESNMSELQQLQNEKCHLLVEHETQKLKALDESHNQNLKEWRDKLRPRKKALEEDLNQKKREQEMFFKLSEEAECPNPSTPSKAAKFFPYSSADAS

Consider `CS(=O)(=O)CCNCc1nc(-c2ccc3ncnc(Nc4ccc(F)c(Cl)c4)c3c2)cs1`, for which the inhibition is 9.04% in assay [1]; 3.41% in [2]; 6.36% in [3]; 2.51% in assay [4]; -0.59% in [5]; 5.44% in assay [6]. The inhibition worked out at 27.7% in assay [7]; 1.34% in assay [8]; 2.52% in [9]; 3.38% in assay [10]; 4.84% in assay [11]; 1.19% in assay [12]. The inhibition in [13] came out at 2.66%; in assay [14], 2.93%; in assay [15], 3.2%; in [16], 4.8%; in assay [17] it was 6.35%; in [18], 5.67%. In addition, the inhibition in assay [19] is 4.59%; in assay [20] it was 2.56%.
On to `COc1cc(C)c(NC(=O)CN(C)C)cc1Nc1nc(Nc2cccc(F)c2C(N)=O)c2cc[nH]c2n1`, for which the inhibition was 13.5% in assay [1]; -2.09% in assay [2]; 6.07% in assay [3]; -0.55% in assay [4]; 12.3% in assay [5]; 2.47% in [6]. The inhibition in [7] worked out at 3.17%; in assay [8], 9.71%; in [9] it was 43.9%; in [10], 4.26%; in assay [11], 17.8%; in assay [12], 3.12%. Further, the inhibition in [13] worked out at 6.41%; in [14], 3.15%; in assay [15], 13.8%; in assay [16], 4.73%; in [17] it was 17.7%; in assay [18] it was 5.85%. Also, the figures for the inhibition in assay [19] and in assay [20] were 7.94% and 0.41%, respectively.
As to `CCc1cccc(NC(=O)Nc2ccc(Oc3ccc4nc(NC(=O)OC)[nH]c4c3)cc2)c1`, the inhibition in assay [1] was 8.38%; in [2], 7.89%; in assay [3], 15.6%; in assay [4] it was 10.3%; in [5], 37.5%; in assay [6] it was 46.8%. The inhibition in assay [7] was 57.8%; in assay [8], 1.82%; in assay [9], 5.21%; in assay [10], 1.49%; in assay [11] it was 3.37%; in assay [12] it was 1.28%. In addition, the inhibition in [13] was 1.44%; in [14] it was 3.46%; in assay [15], 3.01%; in assay [16], 3.69%; in [17], 8.88%; in [18], 5.1%. Also, the figures for the inhibition in [19] and in assay [20] were 4.89% and 2.48%, respectively.
For `COc1cc(C=NNc2ncnc3c2cnn3-c2ccccc2)ccc1O`, the inhibition in assay [1] amounted to 94%; in assay [2] it was 11.5%; in [3], 56.8%; in assay [4] it was 9.9%; in assay [5], 88.3%; in assay [6] it was 5.58%. The inhibition in assay [7] came to 26.1%; in assay [8], 4.63%; in [9] it was 19.3%; in assay [10] it was 28.1%; in [11], 70.6%; in [12] it was 1.68%. Also, the inhibition was determined as 1.06% in assay [13]; 24% in assay [14]; 64.7% in assay [15]; 2.58% in assay [16]; 11.5% in [17]; 3.41% in [18]. Moreover, the figures for the inhibition in assay [19] and in [20] were 6.24% and 1.85%, respectively.
On to `CCCN1CCC=C(c2ccc(Nc3nc(Nc4ccccc4C(N)=O)c4cc[nH]c4n3)c(C)c2)C1`, for which the inhibition in assay [1] is 32.6%; in assay [2], 5.03%; in [3], 12.8%; in assay [4], 1.85%; in [5] it was 13.7%; in assay [6], 8.52%. Besides, the inhibition was 14.9% in assay [7]; 6.05% in assay [8]; 35.5% in assay [9]; 19.2% in [10]; 65.3% in assay [11]; 7.02% in assay [12]. Moreover, the inhibition in assay [13] is 28.7%; in [14], 14.8%; in assay [15] it was 55.2%; in assay [16], 9.53%; in [17], 42.5%; in assay [18], 5.37%. Further, the inhibition in assay [19] is 21.2%; in assay [20] it was -2.63%.
With `COc1cc2ncn(-c3cc(O[C@H](C)c4ccccc4Cl)c(C(N)=O)s3)c2cc1OC`, the inhibition in [1] was 30.1%; in assay [2] it was 8.7%; in assay [3] it was 37.9%; in [4], 4.62%; in assay [5] it was 50.7%; in assay [6], 99.3%. The inhibition in assay [7] was found to be 88%; in assay [8], 13.6%; in assay [9], 47.4%; in [10], 4.5%; in assay [11] it was 18.6%; in assay [12], 4.68%. Also, the inhibition in assay [13] was 4.4%; in assay [14], 5.71%; in [15], 16.9%; in [16] it was 40.3%; in assay [17] it was 77%; in [18] it was 34.7%. The inhibition is 73.8% in [19] and -3.36% in assay [20].
With `Fc1cccc(COc2ccc(Nc3ncnc4cc(-c5ccc[nH]5)sc34)cc2Cl)c1`, the inhibition in assay [1] is 7.53%; in assay [2], 0.54%; in [3], 13.2%; in assay [4], -2.76%; in [5], -2.08%; in assay [6] it was 2.11%. Moreover, the inhibition came out at 11.9% in [7]; 0.55% in assay [8]; 4.58% in assay [9]; 5.64% in assay [10]; 13.9% in [11]; 3.99% in assay [12]. Also, the inhibition in assay [13] came out at 3.24%; in assay [14], 6.08%; in assay [15], 12.7%; in assay [16], 0.61%; in assay [17] it was 2.35%; in [18], 1.18%. Moreover, the inhibition is 3.32% in assay [19] and -0.07% in [20].
